Assay outcomes deposited in PubChem BioAssay by National Center for Advancing Translational Sciences (NCATS).
JMJD2E inh – qHTS Assay for Inhibitors of Human Jumonji Domain Containing 2E (JMJD2E). Lysine-specific demethylase 4E (Homo sapiens), B2RXH2. 230,000 tested, 1.6% active. AID 2147, 2009. JMJD2E catalytic domain, FDH-coupled NADH fluorescence (FDH is formaldehyde dehydrogenase). Potency, µM (series often up to 57.1 µM), most hits filed as inhibitors; active = well fitted inhibition curve with a large enough effect, not every such curve was filed as active; inconclusive = small, poorly fitted or top-dose-only effect, or another doubt; inactive = no such curve, though single readings can be large or run the other way; also: nearly all actives have a fitted effect of over 50% in size
Coupling enz – qHTS Assay for Inhibitors of Fructose-1,6-bisphosphate Aldolase from Giardia Lamblia: Coupling assay counterscreen; activity change, negative = inhibition, % at 58.2 µM, hits read low; coupling enzyme system counterscreen, AmpLite Red fluorescence; 290,000 tested, 0.67% active; in the data active = activity change below about -30%
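First, compound is pin-transferred into glyceraldehyde-3-phosphate coupling-enzyme reagent at 57.5 uM final and held 10 min at RT. Next, substrate, coupling system and AmpLite Red are added. After 20 min RT, fluorescence (525/598 nm) is read.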
HttQ103 aggreg – qHTS Multiplex Assay to Identify Dual Action Probes in a Cell Model of Huntington: Aggregate Formation (GFP). Potency, µM (series often up to 46.1 µM), most hits filed as inhibitors. 220,000 tested, 1.1% active. AID 1688, 2009. PC12 HttQ103-GFP aggregates, Acumen cytometry, 40 h; also: nearly all actives have a fitted effect of over 60% in size
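Multiplexed with ATP-based cell death, this channel scores GFP aggregates in PC12 cells expressing inducible HTTex1-Q103-GFP. Induction used 100 nM tebufenozide; compounds were tested in concentration series.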
GoLoco inh red – qHTS Assay for Inhibitors of RGS12 GoLoco Motif Activity (Red Fluorophore); 230,000 tested, 0.44% active; Potency, µM (top dose mostly 61.6 µM), actives largely listed as inhibitors; Gai1:RGS12 GoLoco peptide FP, rhodamine, 10 min; active = well fitted inhibition curve with a large enough effect, not every such curve was filed as active; inactive = no such curve, though single readings can be large or run the other way; also: nearly all actives have a fitted effect of over 30% in size
VDR inh – Inhibitors of the vitamin D receptor (VDR): qHTS. Vitamin D3 receptor (Homo sapiens), P11473. VDR-SRC2-3 peptide fluorescence polarization, 2 h. Potency, µM, actives largely listed as inhibitors. 400,000 tested, 0.93% active. AID 504847, 2011
Target sequence (P11473 whole entry, looked up): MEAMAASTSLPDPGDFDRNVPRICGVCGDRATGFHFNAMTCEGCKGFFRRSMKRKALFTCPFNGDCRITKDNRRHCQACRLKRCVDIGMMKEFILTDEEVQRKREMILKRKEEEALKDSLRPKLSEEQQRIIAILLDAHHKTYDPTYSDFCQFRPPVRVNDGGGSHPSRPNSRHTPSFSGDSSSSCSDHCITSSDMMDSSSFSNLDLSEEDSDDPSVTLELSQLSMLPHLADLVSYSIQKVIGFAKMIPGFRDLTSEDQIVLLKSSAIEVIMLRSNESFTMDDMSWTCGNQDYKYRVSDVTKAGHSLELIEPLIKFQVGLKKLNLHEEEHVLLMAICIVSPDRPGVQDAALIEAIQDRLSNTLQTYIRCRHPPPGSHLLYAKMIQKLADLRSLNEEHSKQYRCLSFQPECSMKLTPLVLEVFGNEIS
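Inhibition of the VDR/SRC2-3 peptide interaction is quantified by fluorescence polarization. Compounds (23 nl, pintool) incubate with the reagents for 2 hours at ambient room temperature.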
HTT ATP protect – qHTS Multiplex Assay to Identify Dual Action Probes in a Cell Model of Huntington: Cytoprotection (ATP); PC12 HTT-Q103 induced, cytoprotection, ATP luminescence, 40 h; Potency, µM (series often up to 56.4 µM), hits mostly activators; 230,000 tested, 0.14% active; AID 1471, 2008; also: nearly all actives have a fitted effect of over 45% in size
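Quantitative HTS on tebufenozide-induced (100 nM) PC12 cells expressing HTTQ103 exon 1–GFP; compounds tested as a concentration series; survival measured via cellular ATP.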
A number is an active result; 0 = inactive; ? = inconclusive; - = no result shown; [ ] = remark or other dose. Rows were chosen to be rich in hits. Some 2.3% of all compounds tested hit in one or more screens of this group. Unless noted, calls follow the shape of the dose curve; as a rule, active = well fitted curve in the direction sought with a large enough effect; inconclusive = small, poorly fitted or top-dose-only effect, or another doubt; inactive = no such curve, though single readings can be large; an effect the other way counts as inactive or inconclusive.

SMILES	JMJD2E inh	Coupling enz	HttQ103 aggreg	GoLoco inh red	VDR inh	HTT ATP protect
COC(=O)C1(CC2CC(c3ccccc3)=NO2)CCN(C(=O)OC(C)(C)C)CC1 (centres undefined)	-	-	-	-	0	-
CNC(=O)c1cc2c(cn1)[nH]c1ccccc12	?	0	-	0	0	0
CCOC(=O)C(NC(=O)NC1CCCCC1)(c1ccccc1)C(F)(F)F (centres undefined)	0	0	0	0	0	0
CN(C)c1ccc(NC(=O)c2ccc(N3CCOCC3)nc2)cc1	-	-	-	-	79µM	-
CCNC(=O)[C@@H]1CCCN1C(=O)[C@H](CCCN=C(N)N)NC(=O)[C@H](CC(C)C)NC(=O)[C@@H](Cc1c[nH]c2ccccc12)NC(=O)[C@H](Cc1ccc(O)cc1)NC(=O)[C@H](CO)NC(=O)[C@H](Cc1c[nH]c2ccccc12)NC(=O)[C@H](Cc1cnc[nH]1)NC(=O)[C@@H]1CCC(=O)N1	-	-	7.94µM	-	?	0
O=C(c1ccc(F)cc1)C(CN1CCOCC1)c1ccccc1 (centres undefined)	0	0	0[9.22 µM]	0	50.1µM	31.6µM
Nc1c(C(=O)OCC2CCCO2)c2nc3ccccc3nc2n1-c1ccc2c(c1)OCCO2 (centres undefined)	?	-37	0	0	0	0
Cc1cccc(-n2c(C)nc3cc(C(=O)NCCC4=CCCCC4)ccc32)c1	-	-	-	-	0	-
COc1cccc(CNc2ccc(N3CCC(C)CC3)cc2)c1OC	13µM	0	0	0	?	0[10 µM]
CNC(=O)Nc1cccc(C(F)(F)F)c1	0	0	0	0	0	0[10 µM]
CCS(=O)(=O)c1ccc(-c2csc(-c3ccccc3)n2)c(Cl)c1Cl	?	0	11µM	0	0	0[10 µM]
CC(=O)N(C1CC(C)C(C#N)(C#N)C1(C#N)C#N)N(C)C (centres undefined)	0	0	0[9.22 µM]	0	35µM	0
Cc1ccc(-c2noc(CCC(=O)NC3CCCc4ccccc43)n2)cc1 (centres undefined)	0	0	3.2µM	0	0	-
Cc1cn2c(=O)cc(COC(=O)c3ccc(NC(=O)c4ccc(C(C)(C)C)cc4)cc3)nc2s1	-	-	-	-	0	-
Oc1ccc2ccccc2c1/C=N/Nc1nnc(-c2ncc[nH]2)c2ccccc12	0	0	0.79µM	0	0	0[10 µM]
COc1ccc(NC(=O)C(NS(=O)(=O)c2cccc3nsnc23)C(C)C)cc1 (centres undefined)	-	-	-	-	0	-
COC(=O)C1=C(O)/C(=C\c2cc(C)n(-c3ccccc3C)c2C)N=C1C	?	-42	0	0	0	0[10 µM]
CCCN1C/C(=C/c2ccc3c(c2)OCO3)C(=O)/C(=C/c2ccc3c(c2)OCO3)C1	10µM	0	0	0	0	0[10 µM]
CC(=O)c1sc(NC(=O)C2(F)C(F)(F)C(F)(F)C(F)(F)C(F)(F)C2(F)F)nc1C	0	0	1.4µM	0	0	0[0.074 µM]
O=C(CN1CCN(Cc2ccccc2F)C1=O)NCc1cccnc1	0	0	0	0	0	0[10 µM]
CCCCC[C@H](O)/C=C/[C@H]1[C@H](O)CC(O)[C@@H]1C/C=C\CCCC(=O)O (some centres undefined)	-	-	-	0	0	-
CCOC(=O)c1cc(-c2ccc(OC)c(S(=O)(=O)NC3CCCCC3)c2)on1	-	-	-	-	0	-
O=c1cc(-c2ccc(O)c(O)c2)oc2ccccc12	8.9µM	0	-	0	?	0
CCN(CC)S(=O)(=O)c1ccc(S(=O)(=O)N2CCCC(C(=O)NC3CC3)C2)cc1 (centres undefined)	-	0	-	-	0	-
COc1cc(O)c(C(=O)c2ccccc2)cc1O	?	-47	-	0	?	-
COc1ccc(N(CC(=O)O)N=O)cc1	-	-	-	0[14.2 µM]	-	0[10 µM]
O=C(NCC(c1ccco1)S(=O)(=O)c1cccs1)c1c(F)cccc1F (centres undefined)	-	-	-	-	0	-
Nc1cccc2c1C(=O)N(C(=O)/C=C/c1cccc(F)c1)C2=O	?	0	0	0	40µM	0
Nc1cccc2[nH]c(=O)c3ccccc3c12	-	-	-	-	0	-
Nc1c(C(=O)NC2CC2)c2nc3ccccc3nc2n1-c1ccc2c(c1)OCO2	?	0	?	0	0	0[0.074 µM]
